Measured values as given in ChEMBL document CHEMBL3988442, “University of Dundee, Small-Polar-MMV Screening Library” (2021).
The campaign covered roughly 66,000 compounds. About 960 (1.5%) showed an effect of 50% or more. The full list was thinned out, with strong results kept by preference.

System: Trypanosoma brucei
Test: Trypanosoma brucei 72 hour study
Format: functional, organism-based
Set-up: scale not given: in the data most compounds retested in dose-response had high values

Row | SMILES | Percent Effect (30.3 µM, […]) | Percent Effect (30 µM, 30.03 µM)
1 | Cc1cccc(-c2cc(-c3c(C)nn(CCO)c3C)c(C#N)c(N)n2)c1 | 57.96% | –
2 | Cc1cccnc1NC(=O)C(C)Cn1nc(C(F)(F)F)cc1C (configuration not stated) | – | 53.66%
3 | Oc1cc(CNCCCN2CCCC2)nc2ccc(F)cc12 | – | -52.8%
4 | O=C(NCCn1cccc1)C1CCCOC1 (configuration not stated) | – | 2.367%
5 | Cc1cc2occ(CC(=O)N3CCC(O)(CN(C)C)C3)c2cc1Cl (configuration not stated) | 99.94% | –
6 | c1nc(N2CCCC(Cn3cncn3)C2)c2sccc2n1 (configuration not stated) | 1.361% | –
7 | Cc1nc(CNC(=O)Nc2ccc3c(ccn3CCN(C)C)c2)no1 | -6.711% | –
8 | CC1(C)CNC(=O)c2nc(-c3ccccc3)[nH]c2C1 | – | -21.93%
9 | NC(=O)NCC1CCCCN1C(=O)c1cc(F)cc(F)c1 (configuration not stated) | -17.02% | –
10 | CC(C)CCNc1nc(C(=O)NC2CC2)cs1 | – | -29.09%
11 | CN(C)CCO[C@H]1CN(CC2CC2)[C@@H]2CCCO[C@H]12.O=C(O)C(F)(F)F.O=C(O)C(F)(F)F | 15.45% | –
12 | CCn1nnc2c1C(COCCN(C)C)CN(Cc1ccc(C)s1)C2.O=C(O)C(F)(F)F.O=C(O)C(F)(F)F (configuration not stated) | -26.69% | –
13 | CN1C(=O)CC[C@]12CC[C@@H](NCc1ccsc1)CC2.O=C(O)C(F)(F)F | 8.729% | –
14 | CO[C@@H]1CCN(Cc2cnn(C)c2)[C@@H]2CN(Cc3cccnc3)C[C@@H]21.O=C(O)C(F)(F)F.O=C(O)C(F)(F)F.O=C(O)C(F)(F)F | – | -0.5656%
15 | O=C(O)C(F)(F)F.c1cnc(N2CCO[C@H]3CN(CC4CCOC4)C[C@H]32)cn1 (some centres not stated) | -89.28% | –
16 | COCC(=O)N1CCC2(CC1)CN(c1ncccn1)CCO2 | -22.4% | –
17 | Cc1cccc(CN2Cc3ncn(C)c3C(COCC(=O)N(C)C)C2)n1.O=C(O)C(F)(F)F.O=C(O)C(F)(F)F.O=C(O)C(F)(F)F (configuration not stated) | -54.51% | –
18 | COc1ccc(C2(NCc3c(C)nc4c(C)cccn34)CCCC2)cc1.O=C(O)CC(O)(CC(=O)O)C(=O)O | -8.607% | –
19 | COc1cc(OC)c(C2Nc3cc(Cl)ccc3C3=NCCN32)cc1OC (configuration not stated) | – | 4.882%
20 | CCCN1CCC(Nc2cc(-c3ccccc3)ccc2OC)CC1 | 57.37% | –
21 | Cc1nn(C)c2c(=O)n(CC(=O)NCC3CCCO3)ccc12 (configuration not stated) | – | -1.766%
22 | Cl.c1ccc(-c2ccc(C3CNCCO3)nc2)cc1 (configuration not stated) | – | -8.657%
23 | O=C(Nc1ccncc1)N(CCO)Cc1ccsc1 | 7.021% | –
24 | Cc1nc(N2CCCC(N3CCCC3)C2)c2cnn(C)c2n1 (configuration not stated) | – | 50.19%

Row | SMILES | Percent Effect (30.3 µM, […]) | Percent Effect (30 µM, 30.03 µM)
25 | Cl.Cl.c1cnc(NCc2cncc3c2CCN(Cc2cccs2)C3)nc1 | – | -8.466%
26 | COc1ccc(CN2CCOCC3(CCN(C4CCOCC4)C3)C2)cc1.O=C(O)C(F)(F)F.O=C(O)C(F)(F)F (configuration not stated) | – | 20.44%
27 | Cc1cccc(CNC2CCCc3c2cnn3C)c1.Cl (configuration not stated) | – | 5.756%
28 | Cc1c[nH]nc1C1CCN(C(=O)Cn2cccn2)C1 (configuration not stated) | -30.39% | –
29 | CC(C)Oc1cc(N2C[C@@H](C)O[C@@H](C)C2)nc(N)n1 | -11.25% | –
30 | CCCNC(=O)c1nn(CC)cc1NC(=O)c1c(C)nn(C)c1C | 45.33% | –
31 | CN1CCC2(CC1)CN(C(=O)c1cnccn1)Cc1ccccc12.O=C(O)C(F)(F)F | – | -7.96%
32 | O=c1[nH]ncc(NCCOc2ccc3c(c2)CCC3)c1Cl | – | 6.404%
33 | Cc1c(C)n(-c2ccccn2)c2nc3c(c(N)c12)CCCCC3 | – | -26.49%
34 | COCCn1c2c(ccc1=O)CC(NS(C)(=O)=O)CC2 (configuration not stated) | – | -56.59%
35 | CCCc1cc(=O)[nH]c(-n2nc(C3CC3)cc2N)n1 | – | 78.26%
36 | COCCN1CC[C@H](OC)[C@@H]1Cc1ccccc1.O=C(O)C(F)(F)F | – | -24.73%
37 | COc1c(C)cnc(CN(C)C2CCCCC2)c1C | – | 75.58%
38 | CCN(C)c1ncnc2c1CCN(C(=O)Cc1ccccn1)CC2.O=C(O)C(F)(F)F | – | -43.42%
39 | CC1=C[C@@H](CN2CCN(C)CC2)[C@H](C(C)C)C[C@H]1Cc1nnc(C)o1 | – | 28.22%
40 | Cc1nccn1CCCn1cncc1-c1ccc2c(c1)CCC(C)N2C.Cl (configuration not stated) | 17.11% | –
41 | Cn1cc(N2CCC3(CCCN(Cc4ccc(F)cc4)C3)C2=O)cn1.O=C(O)C(F)(F)F (configuration not stated) | – | 66.19%
42 | Cc1ccc2nc(-c3nc4c([nH]3)CCCNC4=O)cn2c1 | – | 99.29%
43 | CC1=Nc2c(c(=O)[nH]n2C2CCCC2)C(c2ccc(O)cc2)S1 (configuration not stated) | – | -3.6%
44 | Cc1nnc2ccc(N3CCC(C(=O)Nc4nccs4)CC3)nn12 | – | 0.472%
45 | Cc1oncc1C(=O)N1CC[C@H]2[C@H](C[C@@H](CN(C)C)N2CC2CC2)C1.O=C(O)C(F)(F)F.O=C(O)C(F)(F)F | -0.8006% | –
46 | COCCN1CCC2(CCCN(Cc3ccoc3)C2)C1=O.O=C(O)C(F)(F)F (configuration not stated) | -22.78% | –
47 | CN(Cc1ccco1)C[C@H]1OC[C@@H]2CN(c3ncc(F)cn3)CC[C@@H]21.O=C(O)C(F)(F)F.O=C(O)C(F)(F)F | -14.08% | –
